Screening results (PubChem BioAssay)
The list is not random: actives were taken first. Their share in the collection is about 10%.
Mm-Cpn inhibitor – inhibitors of Methanococcus maripaludis chaperonin TRiC (MmCpn); purified Mm-Cpn ATPase, ADP Transcreener TR-FRET; Potency, µM (series often up to 76.9 µM), for inactives: at the highest dose activity, negative = inhibition, actives largely listed as inhibitors; hit rate 0.031% among 330,000; note: potency is the fitted concentration of half-maximal effect; nearly all actives have a fitted effect of over 80% in size
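Compound-treated chaperonin, 25 nM final, turns over 10 uM ATP at 37°C for 30 min following a 10 min preincubation; ADP generated competes with ADP-d2 for Eu-cryptate antibody, lowering FRET.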
G9a inh – G9a (human) methyltransferase inhibition; Q96KQ7; AID 504332; hit rate 8.8% among 350,000; G9a H3K9 monomethylation, AlphaScreen, 2 h; Potency, µM (titrated, usually from 102 µM), for the others: top-dose activity, negative = inhibition, usual class: inhibitors; note: potency is the fitted concentration of half-maximal effect; nearly all actives have a fitted effect of over 75% in size
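Signal arises when biotinylated H3K9 peptide, once monomethylated, bridges streptavidin donor and antibody-captured acceptor beads. Enzyme at 20 nM was preincubated 15 min with test compounds; peptide 500 nM and SAM 20 uM then reacted for 2 h.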
Sfp PPTase inh – Sfp phosphopantetheinyl transferase inhibition; Q9F4F7; Biochemical Sfp PPTase activity, qHTS; Potency, µM, without a hit: largest response in the series, negative = inhibition, actives largely listed as inhibitors; hit rate 3.5% among 310,000;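 note: the enzyme is Sfp with the accession as filed and its product quenches rhodamine fluorescence; potency is the fitted concentration of half-maximal effect; 0% = enzyme reaction without inhibitor and -100% = no enzyme wells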
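Fluorescence-quenching assay: 15 nM Sfp-PPTase preincubated 15 min at room temperature with compound, then 5 uM rhodamine-CoA and 12.5 uM BHQ-2-labelled YbbR peptide added. Fluorescence (ex 525/em 598 nm) read at start and after 30 min; difference gives rate.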
PLK1 PBD inh – blocks phosphopeptide binding to human PLK1 polo-box domain. P53350. Plk1 PBD binding of FITC phosphopeptide, fluorescence polarization. Potency, µM, without a hit: max response, negative = inhibition, actives largely listed as inhibitors. hit rate 2.8% among 360,000; note: potency is the fitted concentration of half-maximal effect; series mostly up to about 57 µM; nearly all actives have a fitted effect of over 65% in size
Target sequence (P53350 whole entry, looked up, the tested form may be a part): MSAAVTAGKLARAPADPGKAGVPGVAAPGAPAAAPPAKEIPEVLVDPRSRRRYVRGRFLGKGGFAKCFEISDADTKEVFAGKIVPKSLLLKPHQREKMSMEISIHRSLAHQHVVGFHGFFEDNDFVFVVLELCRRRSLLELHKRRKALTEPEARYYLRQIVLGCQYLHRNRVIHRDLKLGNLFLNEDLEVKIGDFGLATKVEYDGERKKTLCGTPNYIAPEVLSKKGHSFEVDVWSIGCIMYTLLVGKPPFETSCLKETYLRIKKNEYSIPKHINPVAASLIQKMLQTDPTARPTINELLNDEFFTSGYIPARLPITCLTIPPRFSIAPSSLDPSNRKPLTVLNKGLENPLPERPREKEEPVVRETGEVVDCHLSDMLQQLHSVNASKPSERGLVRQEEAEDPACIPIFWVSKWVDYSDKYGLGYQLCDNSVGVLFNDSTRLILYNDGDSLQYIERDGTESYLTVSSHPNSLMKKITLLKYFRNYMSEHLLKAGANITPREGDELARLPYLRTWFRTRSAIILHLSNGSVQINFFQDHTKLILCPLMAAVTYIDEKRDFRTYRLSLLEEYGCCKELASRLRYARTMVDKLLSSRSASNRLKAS
VDR inh – blocks the human vitamin D receptor | P11473 | VDR-SRC2-3 peptide fluorescence polarization, 2 h | Potency, µM, without a hit: max response, negative = inhibition, hits mostly inhibitors | hit rate 0.93% among 400,000; note: potency is the fitted concentration of half-maximal effect
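Compounds are added to VDR with labelled SRC2-3 coactivator peptide and held 2 h at room temperature. Inhibition of the VDR–peptide interaction is then read as a change in fluorescence polarization.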
CCT modulator – cytosolic chaperonin activity modulation | purified chaperonin ATPase assay, HTRF ADP detection, 30 min | activity change, % (no concentration beside the values), hits read low | hit rate 0.3% among 360,000 | AID 651819; in the data active = activity change below about -30%
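TRiC (40 or 20 nM final, by batch activity) in 30 mM Tris pH 7.4, 100 mM KCl, 5 mM MgCl2, 1 mM DTT was treated with compound at 76 uM single dose, then 10 uM ATP, 30 min at 37 °C. ADP was read by HTRF Transcreener.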
TbPYK confirm – Trypanosoma brucei pyruvate kinase inhibition, cherry-pick confirmation | shares compounds with PLK1 PBD inh | recombinant TbPYK, Kinase-Glo ATP luminescence | Potency, µM (doses to about 76.9 µM), for the others: top-dose activity change, negative = inhibition, most hits filed as inhibitors | hit rate 67% among 890 | AID 720569; note: potency is the fitted concentration of half-maximal effect; nearly all actives have a fitted effect of over 70% in size
TbPYK orthogonal – orthogonal confirmation of Trypanosoma brucei pyruvate kinase inhibitors; shares compounds with PLK1 PBD inh; recombinant TbPYK, ADP-Glo luminescence, 60 min; Potency, µM (titrated, usually from 76.9 µM), for inactives: top-dose activity change, negative = inhibition, usual class: inhibitors; hit rate 62% among 890; AID 720584; note: potency is the fitted concentration of half-maximal effect; nearly all actives have a fitted effect of over 75% in size
The depositor's hits bear a star; ? = inconclusive; . = no result given; [ ] = another dose, or the depositor's remark. Unless noted, calls come from the whole dose curve; as a rule, active = well fitted curve in the direction sought with a large enough effect; inconclusive = small, poorly fitted or top-dose-only effect, or another doubt; inactive = no such curve, though single readings can be large; an effect the other way counts as inactive or inconclusive. Unless noted, % is set by controls: 0 for no effect and ±100 for the full control effect.

SMILES | Mm-Cpn inhibitor | G9a inh | Sfp PPTase inh | PLK1 PBD inh | VDR inh | CCT modulator | TbPYK confirm | TbPYK orthogonal
C[C@@H]1O[C@@H](O[C@@H]2[C@@H](O)[C@H](OCCc3ccc(O)c(O)c3)O[C@H](CO)[C@H]2OC(=O)/C=C/c2ccc(O)c(O)c2)[C@H](O)[C@H](O)[C@H]1O | -6% | . | . | 0% | -14% | 0 | 32µM* | ?
CSc1nsc(SC)c1NC(=O)N1CCCC1 | -5% | ? | -30% | -9% | -19% | 0 | ? | 32µM*
Cc1ccc(CNC(=O)C2CCCN(c3nc4ccccc4n4cccc34)C2)cc1 (stereo not given) | . | -11%[59 µM] | . | . | -12% | . | . | .
O=C(O)c1cccc(N/N=C/c2sc(N3CCOCC3)nc2-c2ccccc2)c1 | -11% | ? | -2% | -19% | -16% | -2 | . | .
O=C(CN1CCCCCC1)Nc1ccccc1Cl | 0% | -2% | 11% | -11% | -11% | 0 | . | .
Cc1ccc(/C=C/C(=O)NCc2ccc(S(N)(=O)=O)cc2)o1 | -2% | 2µM* | 3.5µM* | 27µM* | 89µM* | -2 | 6.3µM* | 1.6µM*
COC1=CC(=O)C(C2CC(=O)c3c(O)cc(O)cc3O2)=CC1=O (stereo not given) | . | . | . | 4.2µM* | 79µM* | 1 | 16µM* | 28µM*
CC(C)C[C@@H](CC(=O)N[C@@H](CCCN)CC(=O)N[C@@H]1CCNC[C@H]1C(=O)N[C@H](CC(=O)N[C@@H](CCC(=O)O)CC(=O)O)CC(C)C)NC(=O)[C@@H]1CCCC[C@H]1N | . | . | -1% | . | -1% | . | . | .
COc1cccc(NC(=O)CCC2CCN(C(=O)c3cncs3)CC2)c1 | 0% | 40µM* | -10% | -3% | ? | 0 | 20µM* | ?
O=P(c1ccccc1)(c1ccccc1)c1ccccc1C(Br)Br | . | . | . | -11% | . | 3 | 22µM* | 32µM*
O=c1[nH]nc(Cc2ccccc2)c2ccccc12 | 0% | -4%[59 µM] | 9% | -4% | 4% | -2 | . | .
COc1ccc(C(=O)Nc2ccc(N3CCCC3)cc2)cc1OC | -6% | 2.5µM* | -8% | 4% | 10% | 0 | ? | -25%
COc1ccc(/C=C/C(=O)NCCc2ccc(S(N)(=O)=O)cc2)cc1 | 0% | -7%[59 µM] | 10% | 0% | -12% | -3 | . | .
Cc1ccc(NC(CC(=O)c2ccccc2)c2ccc(F)cc2)cc1 (stereo not given) | 1% | -29%[59 µM] | 10% | 0% | -1% | -1 | . | .
N#Cc1cc(-c2ccccc2)nn1-c1ccccc1 | -3% | ? | 18µM* | 6µM* | ? | 1 | 2.5µM* | 3.2µM*
N/C(=N/OC(=O)c1ccccc1Cl)c1nonc1N | 5% | 8% | -11% | -4% | -5% | -1 | 25µM* | 6%
Cc1ccc(/C=C/C(=O)NCc2ccc3c(c2)OCO3)o1 | -2% | 10µM* | -91% | ? | -16% | -2 | 11µM* | 14µM*
O=C(C[n+]1ccc(C(=O)N/N=C/c2ccc(OCc3ccccc3)cc2)cc1)c1ccccc1 | -7% | ? | ? | -8% | -8% | -3 | . | .
CCCn1c(SCC(=O)Nc2nc(-c3ccc(OC)cc3)cs2)nc2c1c(=O)n(C)c(=O)n2C | ? | 10%[59 µM] | 10% | -12% | 0% | 3 | 11% | 2%
CCOc1ccc(C(=O)Cn2c(=O)n3nc(CCn4nc(C)cc4C)nc3c3cc(OC)c(OC)cc32)cc1 | . | 17%[59 µM] | . | . | -3% | . | . | .
O=c1c(S(=O)(=O)c2ccccc2)cn(Cc2ccccc2)c2cc(N3CCOCC3)c(F)cc12 | . | -10%[59 µM] | . | . | 2% | . | . | .
CC(=O)c1ccc(NC(=O)CSc2nnc(-c3ccco3)c(-c3ccco3)n2)cc1 | -13% | . | 8.9µM* | 13µM* | 22µM* | 1 | 28µM* | 32µM*
CC(=O)Nc1ccc2c(c1)Cc1cc(N3C(=O)C=CC3=O)ccc1-2 | . | . | . | 3µM* | 28µM* | 0 | 8.9µM* | 6.3µM*
COc1ccccc1NC(=S)NC(=O)Cc1ccc(Cl)cc1 | -4% | -2% | 23% | -5% | -2% | -1 | . | .
CC1=CC(=O)C(Sc2ccc(C)cc2)=CC1=O | . | . | . | 0.84µM* | . | -2 | 1.3µM* | 2.5µM*
SMILES | Mm-Cpn inhibitor | G9a inh | Sfp PPTase inh | PLK1 PBD inh | VDR inh | CCT modulator | TbPYK confirm | TbPYK orthogonal
CCOC(=O)C1CCN(C(=O)Cn2nc(C)n3c(cc4c(OC)cccc43)c2=O)CC1 | . | -4%[59 µM] | . | . | -6% | . | . | .
CN(C(=O)COc1cc(=O)n(C)c2ccccc12)c1cccc(Cl)c1 | -2% | ? | ? | -23% | -22% | -1 | . | .
Cc1ccc(S(=O)(=O)NNc2ccccc2)c(C)c1 | 0% | 1µM* | 18µM* | 21µM* | ? | 1 | 16µM* | ?
Cc1c(C(=O)Nc2ccc(F)c(Cl)c2)sc2nc3n(c(=O)c12)CCC3 | . | -1%[59 µM] | . | . | 9% | . | . | .
CCN(CC)C(=S)Sc1c(-c2ccccc2)c2cc(Cl)ccc2[nH]c1=O | 1% | -39%[12.7 µM] | 16µM* | ? | ? | -2 | ? | 14µM*
COc1ccc(C(=O)N/N=C/c2ccc(N3CCOCC3)o2)cc1OC | -2% | 8.9µM* | 3.5µM* | -14% | ? | 0 | -7% | ?
CCOc1ccc(C(=S)N2CCN(C)CC2)cc1 | 1% | 40µM* | 14µM* | 13µM* | ? | 1 | 13µM* | 4.5µM*
CC1=C(C(=O)Nc2ccc(C)cc2C)C(c2ccc(Br)cc2)n2ncc(C(=O)Nc3cccc(C)c3)c2N1 (stereo not given) | . | -27%[59 µM] | . | . | 8% | . | . | .
CCOC(=O)c1c(C)oc2c1c(C=NCC1CCCO1)c(O)c1ccccc12 (stereo not given) | 0% | -7% | 12% | -8% | -26% | -1 | . | .
Cc1ccc2nc(-c3ccccn3)c(N)n2c1 | . | . | . | -1% | . | -2 | 28µM* | 11%
CC(C)(C)c1cc(C(=S)N2CCN(CCO)CC2)cc(C(C)(C)C)c1O | 3% | ? | 3.2µM* | 9.5µM* | 40µM* | 2 | 3.5µM* | 7.9µM*
CC1CN2C(c3ccc([N+](=O)[O-])cc3)=CSC2=N1 (stereo not given) | -1% | 14%[0.501 µM] | 50µM* | ? | ? | 3 | 6.3µM* | 13µM*
CCCCC(=O)NC(=S)Nc1cccc(NC(=O)CC)c1 | -4% | 41%[0.0925 µM] | -10% | -11% | -15% | -2 | . | .
CNC(=O)c1ccc(S(=O)(=O)c2ccc(Cl)cc2)c(NC(C)=O)c1 | 3% | -3% | 9% | 6% | 6% | -4 | . | .
Cn1ccc(-c2ccccc2)n1 | 1% | 17% | 18% | -3% | 13% | 0 | . | .
